Autofluor counter – flagged as autofluorescent in microsphere protease counterscreen; compound autofluorescence counterscreen, microsphere flow cytometry; stronger effect = higher value; fluorescence intensity (test concentration not listed); 360,000 compounds, 3.1% hits; AID 624483; in the data active = fluorescence intensity above about 16000; inconclusive = no clear call, values can overlap the other calls
GDH-TPI inh – GDH-TPI coupled enzyme inhibition counter-screen; GDH-TPI coupled enzyme counterscreen, NADH absorbance; inhibition, % at 4.8 µM; 360,000 compounds, 1.2% hits; AID 588335; in the data active = inhibition above about 30%
Anthrax LF prot – blocks Bacillus anthracis lethal factor protease. multiplex microsphere protease cleavage assay, LF. inhibition, % at 10 µM. 360,000 compounds, 0.12% hits. AID 588501
BoNT A protease – blocks Botulinum neurotoxin A light chain protease | AID 588499 | multiplex microsphere protease substrate cleavage, flow cytometry | inhibition, % at 10 µM | 360,000 compounds, 0.17% hits
BoNT F protease – blocks Botulinum neurotoxin F light chain protease; Multiplex microsphere protease cleavage assay, flow cytometry; inhibition, % at 10 µM; 360,000 compounds, 0.22% hits; in the data active = inhibition above about 35%, passing the limit was not always enough; inconclusive = no clear call, values can overlap the other calls
FBA Mtb inh – Mtb fructose-bisphosphate aldolase inhibition; purified M. tuberculosis FBA, fluorescence read-out; 360,000 compounds, 2.3% hits; inhibition, % at 1 µM; P9WQA3; in the data active = inhibition above about 27%
Target sequence (P9WQA3 whole entry, looked up): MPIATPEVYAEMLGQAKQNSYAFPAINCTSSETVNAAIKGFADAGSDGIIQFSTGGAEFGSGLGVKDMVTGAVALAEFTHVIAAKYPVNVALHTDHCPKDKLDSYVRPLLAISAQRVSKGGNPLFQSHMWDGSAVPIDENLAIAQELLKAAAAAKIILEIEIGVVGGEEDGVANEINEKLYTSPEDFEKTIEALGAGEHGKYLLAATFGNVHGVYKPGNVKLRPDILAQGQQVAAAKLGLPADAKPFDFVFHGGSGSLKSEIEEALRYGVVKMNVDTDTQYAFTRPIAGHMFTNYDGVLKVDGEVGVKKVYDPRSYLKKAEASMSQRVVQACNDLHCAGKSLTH
A number is an active result; n = inactive; u = inconclusive; x = no result given; + = active, no number. Sampled rows, rich in hits. Any-hit rate of the full collection: about 6.7%. Cut-off read from the data, not from the text of the source, unless noted: active = inhibition above about 30%; inconclusive = no clear call, values can overlap the other calls; inactive = below that.

SMILES	Autofluor counter	GDH-TPI inh	Anthrax LF prot	BoNT A protease	BoNT F protease	FBA Mtb inh
Cn1c(SCc2nc(-c3ccc(Cl)cc3)no2)nnc1-c1ccccc1	20554	n	n	n	n	n
CC(C)(C)C1=NN(c2ccc([N+](=O)[O-])cc2)C(c2ccccc2)C1 (stereo not drawn)	n	n	n	n	n	n
CCn1nccc1C(=O)Nc1cc(Cl)ccc1Cl	n	n	n	n	n	n
C[C@H](O)[C@@H]1CN2CCc3c([nH]c4ccccc34)[C@@H]2C[C@@H]1N(C)C(=S)NCCc1ccccc1	n	x	n	37.4	n	n
Nc1c(C(=O)NCCCc2ccccc2)c2nc3ccccc3nc2n1Cc1cccs1	n	n	n	n	n	n
Cc1ncsc1C(=O)N1N=C2/C(=C/c3ccc(N4CCOCC4)cc3)CCCC2C1c1ccc(N2CCOCC2)cc1 (stereo not drawn)	24267	n	n	n	n	n
CC1C/C(=N\NC(=S)NCc2ccccc2)CC(C)(C)C1 (stereo not drawn)	22911	n	n	u	n	n
Cc1ccc(C)c(N2CCN(C(=O)CCc3nc(-c4cccc(F)c4)no3)CC2)c1	n	n	n	n	n	n
CC1CCN(C(=O)Cn2cc(SCC(=O)NCC3CCCO3)c3ccccc32)CC1 (stereo not drawn)	n	n	n	n	n	n
CCN1C(=O)c2ccccc2S(=O)(=O)c2ccc(C(=O)NCC(OC)OC)cc21	n	n	n	n	n	n
Cc1cc(C)c(C#N)c(SCC(=O)c2cccs2)n1	22840	n	n	u	n	n
CC(C)(C)c1ccc(C(=O)Nc2cccc(S(=O)(=O)NC3=NCCC3)c2)cc1	n	n	n	n	n	n
Cc1ccc(C)c(NC(=O)c2ccccn2)c1	20724	n	n	u	n	n
S=c1[nH]nc(Nc2ccccc2Cl)s1	n	n	n	n	n	n
COc1ccc(CCn2nnnc2C(c2ccc(Cl)cc2)N2CCN(C)CC2)cc1OC (stereo not drawn)	n	n	n	n	n	n
CN1/C(=C/C(=O)COC(=O)C2COc3ccccc3O2)C(C)(C)c2ccccc21 (stereo not drawn)	n	31.6	n	n	n	n
CCc1c(C(=O)NNC(=S)NCC2CCCO2)csc1C (stereo not drawn)	n	n	n	n	n	n
Cc1c(C)c2ccc(OCc3ccc(C(=O)O)o3)c(C)c2oc1=O	u	n	u	u	n	130.8
CCOCCCNc1ncnc2c1[nH]c1ccccc12	n	n	n	n	n	n
Cc1cc2[nH]c(=O)c(=O)[nH]c2cc1S(=O)(=O)NC1CCCCC1C (stereo not drawn)	n	n	n	n	n	32
COc1cc(OC)c(CNC2CCCCCC2)cc1Br	n	n	n	n	n	n
Cc1cccc(N=NC(=S)NNc2cccc(C)c2)c1	n	n	n	n	n	+
Cc1nn(C)c(C)c1/C=C1/SC(=S)NC1=O	n	34.5	n	n	n	n
CC(=O)Nc1cccc(-c2cccc3nccn23)c1	n	n	n	n	n	159
CCc1ccc(C(=O)C(C)OC(=O)Cc2n[nH]c(=O)c3ccccc23)cc1 (stereo not drawn)	n	n	n	n	n	n
SMILES	Autofluor counter	GDH-TPI inh	Anthrax LF prot	BoNT A protease	BoNT F protease	FBA Mtb inh
CC(=O)N(C)c1ccc(N=Nc2c(C)[nH]n(-c3ccccc3)c2=O)cc1	n	n	n	n	u	n
N#CC(=Cc1cccs1)c1nc(-c2ccc(Cl)cc2)cs1	n	n	n	n	n	n
CC1CN(C(=O)c2cc3c(=O)n4ccccc4nc3s2)CC(C)O1 (stereo not drawn)	16544	34	n	n	n	196
Cc1occc1-c1nnc(SCC(=O)N(C)C)o1	19878	n	n	n	n	n
COc1ccc2cc(C(=O)/C=C/c3cc(OC)c(OC)c(OC)c3)ccc2c1	n	n	n	n	n	n
COc1cccc(CNC(=O)Cn2nc(-c3ccc(Cl)cc3)ccc2=O)c1	21110	n	n	n	n	n
Cc1cccc(C(=O)N/N=C/c2ccncc2)c1	16845	n	n	n	n	n
S=C(NC1CCCCC1)N1CCN(c2ncccn2)CC1	n	n	n	n	n	n
COc1ccc(-n2c(/C=C/c3ccc(O)c(OC)c3)nc3ccccc3c2=O)cc1	n	n	n	n	35.8	n
CCN1c2ccccc2-c2nc3ccccc3n2C1c1ccncc1 (stereo not drawn)	n	n	n	n	n	n
Cc1cc(Nc2ccccc2C(=O)O)nc2nc3ccccc3c(=O)n12	16916	n	n	n	n	n
c1ccc(CSc2ncccn2)cc1	n	n	n	n	n	n
CCOc1ccc(/C=N/NC(=O)Cc2csc(Nc3cccc(C(F)(F)F)c3)n2)c(OCC)c1	n	n	n	n	n	n
CC(=O)NC1C(=O)N=C(SCC(=O)Nc2cccc(Cl)c2)NC1=O (stereo not drawn)	n	n	n	n	n	n
COc1cccc(/C=C2\SC(=O)N(CCC(=O)N3CCCCC3CCO)C2=O)c1 (stereo not drawn)	n	30.8	n	n	n	n
CSCC[C@H](NC(=O)COc1cc2c(c3oc(=O)c(C)c(C)c13)CCC(C)(C)O2)C(=O)O	n	n	n	n	n	+
N#C/C(=N\Nc1ccc(Cl)cc1)C(=O)c1ccccc1	n	31	n	n	n	n
O=C(O)c1ccc(N/N=C/c2cccc(C(F)(F)F)c2)cc1	n	n	n	n	n	n
CN1CCN(CC(=O)Nc2cc(N(C)C)nc3ccccc23)CC1	n	n	n	n	n	n
CCCCCc1nc2c(=O)n(C)c3ccccc3c2o1	n	n	n	n	n	n
Cc1ccc(S(=O)(=O)N(CC(=O)N2CCOCC2)C2CCCCC2)cc1	23611	n	n	u	n	n
Cc1cc(NC(=O)Cn2nnc3sc4c(c3c2=O)CCC(C(C)(C)C)C4)no1 (stereo not drawn)	24311	n	n	u	n	n
CON/C=C(\C=Nc1ccc(Cl)cc1)c1ncc(C(F)(F)F)cc1Cl	23332	n	n	n	n	n
CN(C)S(=O)(=O)N1CCN(S(=O)(=O)c2ccccc2)CC1	20194	n	n	n	n	n
COc1cccc(N2CCN(Cc3cccnc3)CC2)c1	20710	n	n	n	n	n
SMILES	Autofluor counter	GDH-TPI inh	Anthrax LF prot	BoNT A protease	BoNT F protease	FBA Mtb inh
CCN(CC)S(=O)(=O)c1ccc(/C(O)=C(\C#N)c2nc3ccccc3n2C)cc1	n	39	n	n	n	n
Cc1cccc(C)c1NC(=O)CSc1nnnn1C	n	n	n	n	n	n
CC(=O)N1CCN(C(=O)c2cc3ccccc3o2)CC1	n	n	n	n	n	n
CCOC(=O)c1[nH]c2ccc(OC)cc2c1NC(=O)c1ccc(OC)c(OC)c1	n	n	n	n	n	n
Cc1ccc(N(C(C)C(=O)Nc2cccc(N(C)S(C)(=O)=O)c2)S(C)(=O)=O)cc1 (stereo not drawn)	n	n	n	n	n	n
Cc1cccc(C)c1NC(=S)N/N=C/c1ccc(C(=O)O)cc1	n	45.0	n	n	n	n
Cc1ccc(NC(=O)c2ccccn2)c(Br)c1	n	n	n	n	n	n
CN1/C(=C/C(=O)C2CCC2)Sc2ccccc21	n	68	n	n	n	n

Source: PubChem BioAssay
